Screens (PubChem)
The list is not random: actives were taken first. Their share in the collection is about 3.5%.
BoNT F protease = BoNT F light chain protease inhibition. Multiplex microsphere protease cleavage assay, flow cytometry. AID 588497. hit rate 0.22% among 360,000. inhibition, % at 10 µM; in the data active = inhibition above about 35%, passing the limit was not always enough; inconclusive = no clear call, values can overlap the other calls; note: plate controls were buffer without enzyme for full effect and enzyme alone for no effect
Anthrax LF inh2 = inhibitors of Bacillus anthracis lethal factor protease. P15917. multiplex microsphere protease cleavage assay, LF. inhibition, % at 10 µM. hit rate 0.12% among 360,000. AID 588501; note: plate controls were buffer without enzyme for full effect and enzyme alone for no effect
BJeLR viability = BJeLR cell viability loss. inhibition, % (concentration not given with the values). hit rate 0.17% among 300,000. BJeLR (HRASV12) viability, CellTiter-Glo ATP luminescence, 48 h. AID 1554; in the data active = inhibition above about 50%; inconclusive = no clear call, values can overlap the other calls
BoNT-A LC inh2 = blocks Botulinum neurotoxin A light chain protease. multiplex microsphere protease substrate cleavage, flow cytometry. hit rate 0.17% among 360,000. inhibition, % at 10 µM; note: plate controls were buffer without enzyme for full effect and enzyme alone for no effect
Bead autofluor = flagged as autofluorescent in microsphere protease counterscreen. compound autofluorescence counterscreen, microsphere flow cytometry; hits give high values. fluorescence intensity (test concentration not listed). hit rate 3.1% among 360,000. AID 624483; in the data active = fluorescence intensity above about 16000; inconclusive = no clear call, values can overlap the other calls
The depositor's hits bear a star. Cut-off read from the data, not from the text of the source, unless noted: active = inhibition above about 30%; inconclusive = no clear call, values can overlap the other calls; inactive = below that.

`CC(=O)c1cc(C)ccc1OC(=O)c1ccncc1` gave BoNT F protease inconclusive, Anthrax LF inh2 -13, BJeLR viability -3, BoNT-A LC inh2 1 and Bead autofluor 3111.
Screening CCCCN(CCCC)S(=O)(=O)c1ccc(NC(=O)Cc2cccs2)cc1 returned BoNT F protease 1, Anthrax LF inh2 -2, BJeLR viability 5, BoNT-A LC inh2 1 and Bead autofluor 23090*.
`CC(=O)Nc1ccc(-c2ccc(NC(C)=O)cc2)cc1` gave BoNT F protease -2, Anthrax LF inh2 -1, BJeLR viability 4, BoNT-A LC inh2 0 and Bead autofluor 1977.
For CCCSc1nc2c(c(=O)[nH]c(=O)n2C)n1Cc1ccc(C)cc1 the results were BoNT F protease 1, Anthrax LF inh2 -2, BJeLR viability -12, BoNT-A LC inh2 1 and Bead autofluor 21791*.
CCCCn1c(-c2csc(CC)c2)n[nH]c1=S was read as BoNT F protease 0, Anthrax LF inh2 -1, BJeLR viability -8, BoNT-A LC inh2 0 and Bead autofluor 2578.
Cn1c(CSc2nc3ccccc3s2)nnc1SCC(=O)NCCCN1CCOCC1 was read as BoNT F protease 6, Anthrax LF inh2 2, BJeLR viability -1, BoNT-A LC inh2 1 and Bead autofluor 4482.
For CCOC(=O)C1=C(C)OC(N)=C(C#N)C1c1ccccc1 (stereo unspecified) the results were BoNT F protease 3, Anthrax LF inh2 0, BJeLR viability 3, BoNT-A LC inh2 -1 and Bead autofluor 4385.
Screening CCCCNC(=O)c1sc2nc(C)cc(COC)c2c1-n1cccc1 returned BoNT F protease -5, Anthrax LF inh2 -6, BJeLR viability -6, BoNT-A LC inh2 -2 and Bead autofluor 16799*.
Screening FC(F)(F)c1cccc(Cn2nnnc2-c2ccc(Cl)cc2)c1 returned BoNT F protease -2, Anthrax LF inh2 0, BJeLR viability 6, BoNT-A LC inh2 -1 and Bead autofluor 22919*.
For OC(CSc1ccccc1Cl)CN1CCN(c2ccccc2F)CC1 (stereo unspecified) the results were BoNT F protease -7, Anthrax LF inh2 -4, BJeLR viability 2, BoNT-A LC inh2 -1 and Bead autofluor 10127.
Screening CC(=O)c1cccc(NC(=O)c2cc(S(=O)(=O)N3CCCCC3)ccc2N2CCOCC2)c1 returned BoNT F protease -3, Anthrax LF inh2 2, BoNT-A LC inh2 0 and Bead autofluor 3813.
C=CCn1c(COC)nnc1SCC(=O)c1ccc(F)cc1 was read as BoNT F protease -2, Anthrax LF inh2 -4, BJeLR viability 2, BoNT-A LC inh2 inconclusive and Bead autofluor 16919*.
`CSc1ccccc1NC(=O)C1CCCO1` (stereo unspecified) gave BoNT F protease 2, Anthrax LF inh2 1, BJeLR viability -13, BoNT-A LC inh2 2 and Bead autofluor 22505*.
For Cc1noc(C)c1COc1cccc(C(=O)OC(C)C(=O)Nc2ccc3c(c2)OCO3)c1 (stereo unspecified) the results were BoNT F protease 0, Anthrax LF inh2 0, BJeLR viability 22, BoNT-A LC inh2 4 and Bead autofluor 19670*.
`COc1ccc(N2C(=O)c3ccccc3NC23C(=O)N(C)c2ccccc23)cc1` (stereo unspecified) gave BoNT F protease -4, Anthrax LF inh2 -2, BJeLR viability -15, BoNT-A LC inh2 -4 and Bead autofluor 17048*.
For CCc1ccc(Nc2n[n+](-c3ccccc3)c(-c3ccc(OCc4ccccc4)cc3)s2)cc1 the results were BoNT F protease 3, Anthrax LF inh2 1, BJeLR viability 15, BoNT-A LC inh2 0 and Bead autofluor 3938.
For COc1ccc(Cc2nnc(SCC(=O)c3ccc4c(c3)NC(=O)CO4)o2)cc1 the results were BoNT F protease 2, Anthrax LF inh2 1, BJeLR viability 19, BoNT-A LC inh2 3 and Bead autofluor inconclusive.
For COC(=O)C1=C(C)N(CCc2ccc(OC)cc2)C(=O)C1 the results were BoNT F protease -4, Anthrax LF inh2 -1, BJeLR viability -10, BoNT-A LC inh2 0 and Bead autofluor 2063.
Cc1ccc(-n2ncc3c(=O)n(Cc4cccnc4)cnc32)cc1 was read as BoNT F protease -3, Anthrax LF inh2 -3, BJeLR viability -5, BoNT-A LC inh2 1 and Bead autofluor 19270*.
Screening COc1ccc(NC(=O)CN(c2ccc(C)cc2)S(=O)(=O)c2c(C)nn(C)c2C)cc1OC returned BoNT F protease 2, Anthrax LF inh2 -4, BJeLR viability 1, BoNT-A LC inh2 0 and Bead autofluor 22939*.
`COc1ccc(CCN2CC(C(=O)NCc3ccco3)CC2=O)cc1OC` (stereo unspecified) gave BoNT F protease 0, Anthrax LF inh2 -4, BJeLR viability -3, BoNT-A LC inh2 0 and Bead autofluor 16739*.
`CC1SC(c2cccc(Cl)c2)NC1=O` (stereo unspecified) gave BoNT F protease -2, Anthrax LF inh2 2, BJeLR viability -2, BoNT-A LC inh2 -1 and Bead autofluor 24188*.
`Cc1ccc(C(=O)CSc2nnc(-c3ccccc3)n2-c2ccccc2)o1` gave BoNT F protease 1, Anthrax LF inh2 0, BJeLR viability -4, BoNT-A LC inh2 inconclusive and Bead autofluor 20254*.
Cn1c(SCCOc2cccc(Cl)c2)nnc1-c1ccncc1 was read as BoNT F protease -17, Anthrax LF inh2 0, BJeLR viability 3, BoNT-A LC inh2 0 and Bead autofluor 3230.
Screening CC(C)n1nc(C(=O)OCC(=O)c2c[nH]c3ccccc23)c2ccccc2c1=O returned BoNT F protease 3, Anthrax LF inh2 -7, BJeLR viability 0, BoNT-A LC inh2 5 and Bead autofluor 15302.
Screening CC1(C)CC(=O)C2=C(C1)N(Cc1ccco1)C(=O)C2(NC(=O)c1cccnc1)C(F)(F)F (stereo unspecified) returned BoNT F protease -1, Anthrax LF inh2 -3, BJeLR viability 5, BoNT-A LC inh2 inconclusive and Bead autofluor 20736*.
`CC(C)C[C@H]1CN(CCCC[C@H]2CNC(=O)C(=O)N2CC2CCCCC2)C(=O)C(=O)N1CC1CCCCC1` gave BoNT F protease 14, Anthrax LF inh2 -12, BoNT-A LC inh2 1 and Bead autofluor 5155.
For CCCCC(=O)Nc1cccc(NC(=O)c2cccc(Br)c2)c1 the results were BoNT F protease 0, Anthrax LF inh2 -2, BJeLR viability -4, BoNT-A LC inh2 0 and Bead autofluor 2145.
Screening COc1ccc(-c2noc(CCC(=O)NCc3cccnc3)n2)cc1OC returned BoNT F protease -15, Anthrax LF inh2 -3, BJeLR viability 7, BoNT-A LC inh2 1 and Bead autofluor 9256.
`CC(C)CSc1nnc2c(n1)[nH]c1ccccc12` gave BoNT F protease 9, Anthrax LF inh2 0, BJeLR viability 1, BoNT-A LC inh2 1 and Bead autofluor 11366.
For CCn1c(SCC(=O)N2CCN(c3ccc(F)cc3)CC2)nnc1-c1ccncc1 the results were BoNT F protease -4, Anthrax LF inh2 1, BJeLR viability -14, BoNT-A LC inh2 -2 and Bead autofluor 20103*.
